Laboratory results taken from PubChem BioAssay AID504834 (National Center for Advancing Translational Sciences (NCATS), 2011).
Out of some 320,000 compounds screened, about 22,000 (6.9%) were called active. Another 27% or so got no clear call; they are omitted. The list comes from a sample in which actives are over-represented; it also holds similar structures and randomly drawn compounds. Unmarked numbers belong to inactive results. Calls follow the shape of the dose curve; as a rule, active = well fitted inhibition curve with a large enough effect; inconclusive = small, poorly fitted or top-dose-only effect, or another doubt; inactive = no such curve, though single readings can be large or run the other way.

Assay: Primary qHTS for delayed death inhibitors of the malarial parasite plastid, 96 hour incubation
Settings: P. falciparum luciferase reporter growth; series mostly up to 28.7 µM; activity change, negative = inhibition: at the top concentration
Summary of the method: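 P. falciparum expressing integrated firefly luciferase, in erythrocytes at 2% hematocrit, 0.05% parasitemia, incubated with compounds 96 h at 37 C, 5% CO2. Growth inhibition read as loss of luminescence; two-generation exposure targets delayed-death apicoplast inhibitors.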
% is scaled to controls: 0 for no effect and ±100 for the full control effect; potency is read from the fitted curve at half-maximal effect.

Row | SMILES | activity change, negative = inhibition | Potency
1 | Nc1nc(SCC(=O)Nc2cc(C(F)(F)F)ccc2Cl)[nH]c(=O)c1NC(=O)c1ccco1 | 48.7% | 
2 | Brc1ccc(C2CC(c3ccccc3)=Nc3ccccc3N2)cc1 (configuration not stated) | -26% | 
3 | CSc1ncc(C(=O)NCCCc2ccccc2)c(C)n1 | 22.5% | 
4 | Cc1cc(C(=O)NCCc2ccc(Cl)cc2)c(C)o1 | 51.2% | 
5 | O=C(CCCN1C(=O)/C(=C\c2ccco2)SC1=S)Nc1cccc2ccccc12 | 10.4% | 
6 | CC(=O)Nc1c2c(nn1-c1cccc(C)c1)CSC2 | 20.2% | 
7 | CCOC(=O)N1CCN(C(=O)Cc2ccc(-n3c(=S)[nH]c4ccccc4c3=O)cc2)CC1 |  | 13.1 µM (active)
8 | COc1ccc(CCNC(=O)c2cnc(Cl)c(Cl)c2)cc1 | 4.95% | 
9 | CC(C)(C)C(=O)Nc1c(Br)c(C2CC2)nn1-c1ccccc1 | -2.14% | 
10 | CCn1cc(C(=O)NCCO)c(=O)c2cc(F)c(N3CCN(C)CC3)cc21 | 13.3% | 
11 | COc1ccccc1C1/C(=C(/O)c2ccc(C)cc2)C(=O)C(=O)N1Cc1ccco1 (configuration not stated) | -16.6% | 
12 | CC(C)c1nc(SCC(=O)Nc2cccc(C(=O)O)c2)c2c3c(sc2n1)CCCC3 | 39.3% | 
13 | Cc1ccc(C)c(NC(=O)CN(C)C(=O)c2ccc3ncsc3c2)c1 | 0% | 
14 | COc1ccc(C(=O)OC(C)C(=O)NC2CCCC2)cc1S(=O)(=O)N1CCOCC1 (configuration not stated) | -6.55% | 
15 | Cc1[nH]c2ccccc2c1C(=O)CN1CCCC(C)C1 (configuration not stated) | -14.5% | 
16 | CCOc1ccc(N2CC(C(=O)NCc3ccccn3)CC2=O)cc1 (configuration not stated) | 0.718% | 
17 | CC(=O)N[C@@H](C)C(=O)N1CCC(n2nccc2NC(=O)CCCc2ccccc2)CC1 | -4.67% | 
18 | O=C(CN1C(=O)S/C(=C\c2ccccc2Cl)C1=O)NC1C=CS(=O)(=O)C1 (configuration not stated) | 3.43% | 
19 | Clc1ccc(Cn2ncc3c(NCc4cccnc4)ncnc32)cc1 | 24.1% | 
20 | COC(=O)c1ccc2c(=O)n(CCN3CCOCC3)c(SCC(=O)Nc3cccc(OC)c3)nc2c1 |  | 13.1 µM (active)
21 | CCOc1cc(/C=C2\C(=N)N3N=C(C)SC3=NC2=O)ccc1OCCOc1ccccc1 | 5.34% | 
22 | CN(C)S(=O)(=O)c1cccc(NC(=O)COC(=O)c2cc(=O)[nH]c(=O)[nH]2)c1 | 6.59% | 
23 | NS(=O)(=O)c1ccc(NC(=S)NC(=O)c2cccnc2)cc1 | 31.3% | 
24 | Cc1ccc(C2=NN(C(=O)CSc3nc(N)cc(N)n3)C(c3ccco3)C2)cc1 (configuration not stated) | -26.7% | 
25 | C/C(=N/NC(=O)c1ccc(Br)o1)c1ccc(C)o1 | -27.2% | 
26 | O=C(O)/C=C/c1cn(-c2ccccc2)nc1-c1cccs1 | 54.1% | 

Row | SMILES | activity change, negative = inhibition | Potency
27 | Cc1cc(C(=O)Nc2nnc(C3CC3)s2)c(C)s1 | 249% | 
28 | CCOC(=O)C1CCN(c2ncnc3c2c(-c2ccccc2)cn3-c2ccc(C)cc2)CC1 | -13.3% | 
29 | CN1C(=O)c2ccccc2C(C(=O)NCCCN2CCCC2)C1c1c[nH]c2ccccc12 (configuration not stated) |  | 10.4 µM (active)
30 | O=C(c1ccc(Cl)cc1)N1N=C(c2ccccn2)CC1(O)C(F)(F)F (configuration not stated) |  | 6.57 µM (active)
31 | O=C(c1cccc2ccccc12)N1CCN(c2ccccc2F)CC1 | -12.8% | 
32 | Brc1ccc(OCCn2ccnc2)cc1 | -20.6% | 
33 | CC1CCN(C(=O)COC(=O)CCC(=O)c2cccs2)CC1 | 0.599% | 
34 | O=C(c1cccnc1NCc1ccccc1)N1CCOCC1 | -5.66% | 
35 | CC(NC(=O)C1CCCN(S(=O)(=O)c2ccc(-n3cnnn3)cc2)C1)c1ccc(F)cc1 (configuration not stated) | -24.7% | 
36 | COc1ccccc1OCCNC(=O)C(CCSC)NC(=O)COc1ccccc1 (configuration not stated) | -0.324% | 
37 | CSc1ncc(Cl)c(C(=O)Nc2cc(C)ccc2C)n1 | -13% | 
38 | Cc1ccc(C(=O)NCC(=O)OCC(=O)NC2CCCCCCC2)cc1 | 30.3% | 
39 | COC(=O)c1ccc(/C=N/NC(=O)C(=O)N2CCCCCC2)cc1 | 14% | 
40 | Nc1ccccc1C(=O)NC1CCCCNC1=O (configuration not stated) | 13.7% | 
41 | CCN(CC(=O)Nc1c(F)cccc1F)C(=O)CN1c2cccc3cccc(c23)S1(=O)=O | -23.6% | 
42 | COc1ccc(C(CNC(=O)c2cccc(S(=O)(=O)Nc3ccccc3Cl)c2)N2CCOCC2)cc1 (configuration not stated) | -29.2% | 
43 | CN(Cc1cnccn1)C(=O)c1cc(COc2cccc(C(F)(F)F)c2)on1 | -9.17% | 
44 | Cc1ccc(S(=O)(=O)c2nc(NCCCn3ccnc3)sc2Cl)cc1 |  | 6.57 µM (active)
45 | COc1cccc(Nc2nnc(SCC(=O)N3CC(=O)Nc4ccccc43)s2)c1 |  | 4.65 µM (active)
46 | CC(=O)Nc1ccc(Nc2nc3c(S(=O)(=O)c4ccc(C)c(C)c4)nnn3c3ccccc23)cc1 | 25% | 
47 | COc1cccc(CSc2nc3nc(C)cc(C)n3n2)c1 | -2.95% | 
48 | CC1(c2ccc3ccccc3c2)NC(=O)N(CC(N)=O)C1=O (configuration not stated) | 22% | 
49 | COc1ccccc1C(=O)Nn1cnnc1 | -44.5% | 
50 | COc1cccc(CNS(=O)(=O)c2ccc3c(c2)CC(C)N3C(C)=O)c1 (configuration not stated) |  | 10.4 µM (active)
51 | Clc1ccc2nc3c(c(-c4ccccc4)c2c1)CNCC3 |  | 13.1 µM (active)
52 | Oc1cccc(C2c3[nH]c4ccccc4c3CCN2Cc2cnn(-c3ccccc3)c2)c1 (configuration not stated) | 2.75% | 

Row | SMILES | activity change, negative = inhibition | Potency
53 | CC(C)(CNCC(O)c1ccccc1)N1CCOCC1 (configuration not stated) |  | 5.86 µM (active)
54 | CCOCc1nnc(NC(=O)CCS(=O)(=O)Cc2ccccc2)s1 | 8.85% | 
55 | COc1ccc(C)cc1NC(=S)N1CCOCC1 |  | 10.4 µM (active)
56 | O=C(NCc1ccncc1)c1cccc(NS(=O)(=O)c2ccc(F)c(F)c2)c1 | -14.9% | 
57 | CC(OC(=O)c1ccccc1NCCO)C(=O)Nc1ccnn1C(C)C (configuration not stated) | 9.28% | 
58 | O=C(N/N=C/c1coc2ccccc2c1=O)c1cc2ccccc2o1 | 1.51% | 
59 | Cn1cncc1COC(=O)c1ccc(Cl)cc1 | 14% | 
60 | O=C(CNC(=O)c1cccs1)N/N=C/c1cccc(Br)c1 | 38.7% | 
61 | COC(=O)c1cccc(C(=O)N2CCCC(Nc3ccc4c(c3)OCCO4)C2)c1 (configuration not stated) | -13.8% | 
62 | Cc1cccc(CC(=O)Nc2c3c(nn2-c2cccc(Cl)c2)CS(=O)C3)c1 (configuration not stated) | 37.9% | 
63 | O=C(Oc1ccc([N+](=O)[O-])cc1)c1ccc(Cl)c(S(=O)(=O)N2CCCCC2)c1 | -10.5% | 
64 | CC(=O)NC(CC(=O)Nc1nc(-c2ccccc2)c(C(C)=O)s1)c1ccccc1 (configuration not stated) | 3.68% | 
65 | COc1ccc(S(=O)(=O)N2CCCC2CNC(=O)C(=O)NC2CC2)cc1 (configuration not stated) | 2.54% | 
66 | COc1cc(NC(=O)NCC2CCN(Cc3ccc(C)cc3)CC2)cc(OC)c1OC |  | 10.4 µM (active)
67 | CC1CN(C(=O)CCC(=O)NCCCN2CCC(Cc3ccccc3)CC2)c2cc(Cl)ccc2O1 (configuration not stated) | -18.1% | 
68 | O=C(Oc1ccc(-c2nnco2)cc1)c1ccc(F)c(S(=O)(=O)N2CCOCC2)c1 | -11.3% | 
69 | COc1ccccc1C(=O)NC(CCSC)C(=O)N1CCN(C(C)=O)CC1 (configuration not stated) | 31.3% | 
70 | CCOC(=O)c1ccc(NC(=O)CCn2c(=O)oc3ccccc32)cc1 | 6.94% | 
71 | CCC(=O)Nc1sc(C(=O)N2CCCCC2)c(C)c1C#N |  | 14.7 µM (active)
72 | COc1cccc(CN2CCNC(=O)C2CC(=O)N(C)CCc2ccccn2)c1 (configuration not stated) | 32.9% | 
73 | Cc1ccccc1N1CC(C(=O)Nc2ccc(S(=O)(=O)N3CCCC3)cc2)CC1=O (configuration not stated) | 9.93% | 
74 | CCOc1ccc(C2C(C#N)=C(N)N(N(C)C)C3=C2C(=O)CCC3)cc1 (configuration not stated) | 59% | 
75 | CC(=O)N(CCCN(C)C)c1nc2ccc(C)cc2s1 | 9.36% | 
76 | O=C(COc1ccccc1O)NC1CCCC1 | -9.08% | 
77 | COc1cccc(OCc2nnc3n2N=C(c2ccccc2)C(CC(=O)O)S3)c1 (configuration not stated) | -2.01% | 
78 | O=S(=O)(c1cccc(Cn2nnc(-c3ccc(F)cc3)n2)c1)N1CCOCC1 | -12.7% | 

Row | SMILES | activity change, negative = inhibition | Potency
79 | O=C(Nc1ccccc1C(=O)N1CCOCC1)c1ccc(CSc2ccccc2)cc1 | -3.39% | 
80 | Cn1c(CC2Sc3ccccc3NC2=O)nnc1SCC(=O)c1ccc(Cl)cc1 (configuration not stated) | -8.32% | 
81 | COc1cc(OC)c(C(=O)OCC(=O)N2CC(=O)Nc3ccccc32)cc1OC | 0% | 
82 | Cc1ccc(CS(=O)(=O)CCC(=O)NCc2ccc(F)cc2)cc1 | -0.448% | 
83 | Cc1nn(C)c(Cl)c1CN1CCC(n2nccc2NC(=O)C2CCCC2)CC1 | 30.4% | 
84 | Cn1c2c(c(=O)n(C)c1=O)C1c3ccccc3OCC1C(C)(C)O2 (configuration not stated) |  | 1.65 µM (active)
85 | COc1ccccc1CNC(=O)C1CCN(S(=O)(=O)c2ccc3c(c2)OCCO3)CC1 | 53.5% | 
86 | COc1cccc(CNS(=O)(=O)c2ccc3c(c2)CC(C)N3C(=O)C2CCC2)c1 (configuration not stated) | -9.19% | 
87 | CC(C[N+](C)(C)C)OC(N)=O (configuration not stated) |  | 9.53 µM (active)
88 | Cc1cccc(NC(=O)CCN2CC(C)CC(C)C2)c1 (configuration not stated) | 30.9% | 
89 | Cn1nccc1C(=O)N1CCCC(C(=O)c2ccc(Oc3ccccc3)cc2)C1 (configuration not stated) |  | 2.94 µM (active)
90 | CCc1noc(C)c1C(=O)Nc1nc(-c2ccccc2)cs1 | 50.8% | 
91 | CCOc1ccc(CN2CCNC(=O)C2CC(=O)NCCCC2CCCC2)cc1 (configuration not stated) |  | 13.1 µM (active)
92 | COCCNC(=O)C(OC(=O)c1cccs1)c1ccc(F)cc1 (configuration not stated) |  | 13.1 µM (active)
93 | COc1ccc(-c2cn[nH]c2-c2ccc(OC)cc2)cc1 | 3.34% | 
94 | CC(C)N(Cc1ccccc1)C(=O)COC(=O)c1ccccc1SCC(=O)N1CCCC1 | -14.6% | 
95 | Cc1sc2ncnc(N3CCC(C(=O)Nc4nc5ccc(Cl)cc5s4)CC3)c2c1C | 36.2% | 
96 | Cc1ccccc1C(OCC(O)CN1CCCCC1CCO)c1ccccc1 (configuration not stated) | 144% | 
97 | COc1ccc(-n2nc3c(c2NC(=O)Cc2cccc(C)c2)CS(=O)C3)cc1 (configuration not stated) | -26.6% | 
98 | COc1ccc(NC(=O)CN(C)C(=O)c2ccc(NC3CC3)c([N+](=O)[O-])c2)cc1 | -25.4% | 
99 | COc1ccc(Cl)cc1S(=O)(=O)Nc1cccc(C(=O)O)c1 |  | 10.4 µM (active)
100 | COc1ccc(C2CC(c3cccs3)=Nc3ccccc3S2)cc1OC (configuration not stated) | 11.8% | 
101 | Cc1ccc(S(=O)(=O)N2CCC3(CC2)OCCO3)c(C)c1 | 49% | 
102 | O=C(NC(=S)Nc1ccc(S(=O)(=O)Nc2ncccn2)cc1)c1cccc(Br)c1 | -13.4% | 
